Data as given in PubChem BioAssay AID1159580 (chemical genetic matrix, 2015).
Values joined by “and” are separate entries in the source; they are usually repeats but may differ in a detail not shown here. Identical values can stand only once. The campaign covered roughly 5,500 compounds. About 2,000 (36%) were called active. Roughly 18% stayed inconclusive and do not appear here. Rule as the data show it: active = normalized growth mostly below about 0.91 (no sharp cut-off); inconclusive = no clear call, values can overlap the other calls; inactive = mostly above about 0.92. The list shows a part of the results.

Assay: chemical genetic growth profiling, strain panel (AID 1159580);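 also: tested at 20 µM; growth read once vehicle control cultures reached saturation at 30 °C; 1 = growth at the plate median or of vehicle wells; lower values mean less growth of the strain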
Conditions: S. cerevisiae deletion strains, growth OD

Measured: normalized growth

CC(NC(C)(C)C)C(=O)c1cccc(Cl)c1 (stereo not given)
inactive: locus YAL013W, strain DEP1, active compounds read low 1.01 | locus YAL021C, strain ccr4, active compounds read low 1.02 | locus YAL026C, strain drs2, active compounds read low 1 | locus YAL030W, strain snc1, active compounds read low 0.998 | locus YAL040C, strain CLN3, active compounds read low 0.958 | locus YBL061C, strain skt5, active compounds read low 0.993 | locus YBR009C, strain hhf1, active compounds read low 1 | locus YBR021W, strain FUR4, active compounds read low 0.995 | locus YBR023C, strain chs3, active compounds read low 0.996 | locus YBR171W, strain sec66, active compounds read low 0.996 | locus YBR229C, strain ROT2, active compounds read low 1 | locus YBR231C, strain swc5, active compounds read low 1 | locus YBR279W, strain paf1, active compounds read low 0.998 | locus YCL011C, strain gbp2, active compounds read low 1 | locus YCL016C, strain dcc1, active compounds read low 0.995 | locus YCL029C, strain bik1, active compounds read low 1.05 | locus YCL061C, strain MRC1, active compounds read low 0.994 | locus YCL069W, strain vba3, active compounds read low 0.994 | locus YCR088W, strain abp1, active compounds read low 1 | locus YDL005C, strain med2, active compounds read low 0.993 | locus YDL035C, strain GPR1, active compounds read low 1.01 | locus YDL040C, strain nat1, active compounds read low 0.994 | locus YDL074C, strain BRE1, active compounds read low 0.988 | locus YDL101C, strain DUN1, active compounds read low 1.02 | locus YDL134C, strain PPH21, active compounds read low 1 | locus YDL185W, strain tfp1, active compounds read low 1.02 | locus YDL192W, strain arf1, active compounds read low 1.03 | locus YDR001C, strain nth1, active compounds read low 1.01 | locus YDR069C, strain doa4, active compounds read low 1 | locus YDR101C, strain arx1, active compounds read low 1.03 | locus YDR137W, strain rgp1, active compounds read low 1 | locus YDR150W, strain NUM1, active compounds read low 1.01 and 0.976 | locus YDR159W, strain sac3, active compounds read low 0.997 | locus YDR162C, strain NBP2, active compounds read low 1.01 | locus YDR195W, strain ref2 0.989 | locus YDR297W, strain sur2, active compounds read low 1 | locus YDR318W, strain mcm21, active compounds read low 1.02 | locus YDR334W, strain swr1, active compounds read low 0.986 | locus YDR335W, strain msn5, active compounds read low 1 | locus YDR363W, strain ESC2, active compounds read low 1.02 | locus YDR388W, active compounds read low 1.02 | locus YDR392W, strain spt3, active compounds read low 0.978 | locus YDR502C, strain sam2, active compounds read low 1.04 | locus YEL003W, strain gim4, active compounds read low 1 | locus YEL037C, strain rad23, active compounds read low 1 | locus YEL061C, strain CIN8 (second series), active compounds read low 1 | locus YEL061C, strain CIN8, active compounds read low 1.01 | locus YER002W, strain NOP16, active compounds read low 0.979 | locus YER015W, strain faa2, active compounds read low 1 | locus YER016W, strain bim1, active compounds read low 1 | locus YER110C, active compounds read low 1.05 | locus YER111C, strain swi4, active compounds read low 0.987 | locus YER155C, strain BEM2 (second series), active compounds read low 1.01 | locus YER155C, strain BEM2, active compounds read low 1 | locus YER167W, strain BCK2, active compounds read low 1.01 | locus YFR010W, strain ubp6, active compounds read low 1 | locus YGL078C, strain dbp3, active compounds read low 1 | locus YGL086W, strain mad1, active compounds read low 1 | locus YGL167C, strain pmr1, active compounds read low 0.991 | locus YGL173C, strain kem1, active compounds read low 0.977 | locus YGL227W, strain vid30, active compounds read low 0.992 | locus YGL240W, strain doc1, active compounds read low 1.02 | locus YGL248W, strain PDE1, active compounds read low 1.01 | locus YGL253W, strain hxk2, active compounds read low 0.992 | locus YGR078C, strain PAC10, active compounds read low 1.01 | locus YGR135W, strain pre9, active compounds read low 1.02 | locus YGR229C, strain SMI1, active compounds read low 0.999 | locus YGR252W, strain gcn5, active compounds read low 0.989 | locus YHR013C, strain ard1, active compounds read low 0.976 | locus YHR027C, strain rpn1, active compounds read low 0.996 | locus YHR030C, strain SLT2, active compounds read low 1.01 and 1 | locus YHR079C, strain IRE1 (second series), active compounds read low 1.02 | locus YHR079C, strain IRE1, active compounds read low 0.999 | locus YHR094C, strain hxt1, active compounds read low 1.02 | locus YHR129C, strain ARP1, active compounds read low 1.02 | locus YHR142W, strain chs7, active compounds read low 1 | locus YHR200W, strain rpn10, active compounds read low 1.02 | locus YIL066C, strain RNR3, active compounds read low 1.01 | locus YIL073C, strain SPO22, active compounds read low 1.07 | locus YIL125W, strain kgd1, active compounds read low 1.02 | locus YIR030C, strain dcg1, active compounds read low 1.04 | locus YJL092W, strain hpr5, active compounds read low 0.995 | locus YJL095W, strain BCK1 (second series), active compounds read low 0.997 | locus YJL095W, strain BCK1, active compounds read low 1.01 and 0.995 | locus YJL115W, strain asf1, active compounds read low 0.996 | locus YJL129C, strain trk1, active compounds read low 1.01 | locus YJL134W, strain LCB3, active compounds read low 1.01 | locus YJL154C, strain vps35, active compounds read low 1.01 | locus YJL164C, strain tpk1, active compounds read low 1 | locus YJL166W, strain qcr8, active compounds read low 0.993 | locus YJL168C, strain set2, active compounds read low 1.02 | locus YJL187C, strain SWE1 (second series), active compounds read low 1.02 | locus YJL187C, strain SWE1, active compounds read low 0.996 | locus YJR043C, strain POL32, active compounds read low 1 | locus YJR066W, strain TOR1, active compounds read low 0.969
